In PubChem BioAssay (NCATS) one finds Potency and outcome data, which are given here for 16 compounds.

The structures appear in SMILES notation. Results filed as inconclusive are left out. The source made the active and inactive calls. Unless noted, the call rests on the fitted dose curve; in most records, active means well fitted curve in the direction sought with a large enough effect; inconclusive means small, poorly fitted or top-dose-only effect, or another doubt; inactive means no such curve, though single readings can be large; an effect the other way counts as inactive or inconclusive.

The target in assay [1] is Cytochrome P450 3A4 (Homo sapiens) (UniProt P08684). Kind of assay: qHTS Assay for Activators of Cytochrome P450 3A4 (AID 885). Further: nearly all actives have a fitted effect of over 65% in size. Further: potency means the concentration at half of the fitted maximal effect. Summed up:
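Human CYP3A4 dealkylates Luciferin-PPXE to luciferin, which luciferase detection converts to light. Substrate was at its KM (25uM), buffer 200mM KPO4, reaction 60 min at RT.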
A general note: In qHTS, concentration-response curves come from the screen itself.

Assay [2] is described as follows: AP1 Signaling Pathway (AID 357; active means well fitted curve in either direction with a large enough effect, not every such curve was filed as active;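 further: ME-180 reporter cells stimulated with EGF at its EC50 level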). A digest of the protocol:
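AP-1-bla ME-180 cells, Opti-MEM + 0.5% dialyzed FBS, plated overnight 37 °C. Cpd titration + EC50 EGF, 5 h 37 °C. CCF4 2.5 h RT; ex 405, em 460/530 ratio → %activity, AC50.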

The nature of assay [3]: UWB1.289 Cancer Cell Toxicity qHTS against the NCATS CANVASS Library (AID 1347347). Further: nearly all actives have a fitted effect of over 60% in size. Further: potency means the concentration at half of the fitted maximal effect. A digest of the protocol: (§1)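 Toxicity is measured over 72 h of compound exposure at 37 degrees C under 5% CO2. Each well holds 1000 cells, pre-incubated for 4 hours before dosing across an 11-point range. CellTiter-Glo luminescence gives viability.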
A short description of assay [4]: U-118MG Cancer Cell Toxicity qHTS against the NCATS CANVASS Library (AID 1347351). Further: potency means the concentration at half of the fitted maximal effect. Summed up: as §1
Assay [5] is described as follows: HPAF-II 24hr Apoptosis Induction qHTS against the NCATS CANVASS Library (AID 1347356). A digest of the protocol: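 Using an 11-point qHTS format, HPAF-II cells in DMEM/10% FBS received compounds for 24 h; doxorubicin titration as control. Caspase-3/7 activity quantified by DEVD-luciferase luminescence.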
Assay [6] can be described thus: HPAF-II 12hr Apoptosis Induction qHTS against the NCATS CANVASS Library (AID 1347358). A digest of the protocol:
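Twelve-hour compound exposure of HPAF-II cells in DMEM with 10% FBS, then luminescent Caspase-Glo 3/7 detection after 15 min at room temperature; doxorubicin control.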

The nature of assay [7]: KB-3-1 Cancer Cell Toxicity qHTS against the NCATS CANVASS Library (AID 1347366). Further: nearly all actives have a fitted effect of over 75% in size. Further: potency means the concentration at half of the fitted maximal effect. A digest of the protocol: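 Cytotoxicity toward KB-3-1 cells (500/well, DMEM + 10% FBS) was scored by CellTiter-Glo luminescence following 72 hr exposure at 37C, with bortezomib titrated as control.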
The nature of assay [8]: qHTS for ATAD5 Agonist screened against the NCATS CANVASS Library (AID 1347367).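 Further: luciferase reporter driven by ATAD5 which rises upon DNA damage.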 Summed up:
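Genotoxicity was scored as increased ATAD5-luciferase luminescence in HEK293T after 16hr of exposure, with cell viability measured by fluorescence beforehand in the same well.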

For assay [9], the target named is Nuclear receptor subfamily 1 group I member 3 (Homo sapiens) (UniProt Q14994). As to the kind of experiment: qHTS for Constitutive Androstane Receptor (CAR) Antagonist screened against the NCATS CANVASS Library (AID 1347372). Further: potency means the concentration at half of the fitted maximal effect. Summed up: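 Antagonist mode: compound added alongside 50 nM CITCO to HepG2-hCAR-CYP2B6 reporter cells, 24hr at 37C. Viability by CellTiter-Fluor fluorescence, then CAR-driven luciferase by ONE-Glo luminescence.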
Sequence of Nuclear receptor subfamily 1 group I member 3 (Homo sapiens) (Q14994 whole entry, looked up): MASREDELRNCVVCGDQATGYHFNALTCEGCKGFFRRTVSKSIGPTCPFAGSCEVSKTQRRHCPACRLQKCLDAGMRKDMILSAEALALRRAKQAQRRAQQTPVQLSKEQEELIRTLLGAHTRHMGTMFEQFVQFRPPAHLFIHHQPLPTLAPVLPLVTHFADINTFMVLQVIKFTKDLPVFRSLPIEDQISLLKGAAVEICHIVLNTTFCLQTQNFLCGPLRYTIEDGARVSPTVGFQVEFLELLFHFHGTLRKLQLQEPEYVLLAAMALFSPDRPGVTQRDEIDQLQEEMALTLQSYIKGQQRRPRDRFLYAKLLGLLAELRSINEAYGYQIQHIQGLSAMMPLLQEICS

Assay [10] shares this target. Kind of assay: qHTS for Constitutive Androstane Receptor (CAR) Agonist screened against the NCATS CANVASS Library (AID 1347373).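 Further: every well also contained 1.5 µM PK11195 alongside the test compound.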 A digest of the protocol: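 In an 11-point concentration series, compounds were incubated 24hr with HepG2 cells carrying hCAR and a CYP2B6-2.2kb reporter, with PK11195 at 1.5uM final. A CellTiter-Fluor viability read preceded the ONE-Glo luminescence read.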

Assay [11] in a line: 10-beta competent E. coli microbial cell viability qHTS against the NCATS CANVASS Library (AID 1347376). Further: series mostly up to about 46 µM. A digest of the protocol:
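Overnight 37C exposure of 10-beta E. coli (0.2 OD) to an 11-point concentration series; ATP-based luminescence after 20 min room-temperature reagent incubation; daunomycin as control.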

Assay [12] in a line: qHTS for H2AX Agonists against the NCATS CANVASS Library (AID 1347378).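 Further: phospho-H2AX S139 level in CHO-K1 lysates by TR-FRET emission ratio.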 A digest of the protocol:
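Signal is the 665/620 nm emission ratio from europium cryptate and d2 antibody pair, rising with S139-phosphorylated H2AX. CHO-K1 cells saw test agents for 3 hr at 37C; detection ran 24 hr at room temperature.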

The nature of assay [13]: Inflammasome Signaling qHTS Counterscreen: IL-1-beta AlphaLISA counterscreen against the NCATS CANVASS Library (AID 1347381).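 Further: cell-free check with purified IL-1β in medium and no THP-1 cells; series mostly up to about 57 µM.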 Summed up:
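Here, no cellular stimulation occurs; compounds in an 11-point series meet 4 pg purified IL-1-beta directly. Bead-based AlphaLISA detection follows (1 h acceptor/antibody, then 30 min donor, dark, room temperature), with excitation at 680 nm.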

The nature of assay [14]: Cytotoxicity qHTS for assessment of Hepg2 cells membrane integrity screened against the NCATS CANVASS Library (AID 1347387). Summed up: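 Membrane damage in HepG2 monolayers was estimated from released LDH, measured with CytoTox-ONE (ex 560/em 590 nm), after 5 hr treatment across 0.59 nM - 46 uM final.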
Assay [15] is described as follows: qHTS assay for small molecule disruptors of mitochondrial membrane potential screened against the NCATS CANVASS Library (AID 1347389). Further: nearly all actives have a fitted effect of over 60% in size. Further: potency means the concentration at half of the fitted maximal effect. A digest of the protocol: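 Cells (HepG2) seeded the day before received compound or DMSO for 1 hr, then Mito-MPS dye for 30 min at 37C; emission at 590 nm over 535 nm gave the polarization signal.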
The nature of assay [16]: Secretion counterscreen for inhibitors of the SERCaMP assay screened against the NCATS CANVASS Library (AID 1347390).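 Further: light from luciferase secreted into medium read as a measure of general secretion; series mostly up to about 77 µM.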 A digest of the protocol: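 Natural products are titrated in an 11-point series up to 77 uM onto SH-SY5Y-GLuc STOP cells for 20 h. Secreted reporter activity is measured as coelenterazine-driven luminescence, with Brefeldin A on each plate.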
Assay [17] in a line: KB-8-5-11 Cancer Cell Toxicity qHTS against the NCATS CANVASS Library (AID 1347364). Further: nearly all actives have a fitted effect of over 75% in size. A digest of the protocol:
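Luminescent ATP signal (CellTiter-Glo, 10 min at room temperature) measured cell survival of KB-8-5-11 after 72 hr compound treatment. For confirmation, the cells were also grown with 1uM tariquidar.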

The nature of assay [18]: J3T Cancer Cell Toxicity qHTS against the NCATS CANVASS Library (AID 1347371). A digest of the protocol:
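ATP-based cytotoxicity in canine J3T cells: 72 hr exposure at 37C, 11-point titration, CellTiterGlo luminescent detection.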

Assay [19] can be described thus: qHTS for activators of dead-cell proteases activity screened against the NCATS CANVASS Library (AID 1347392).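 Further: luminescence from protease leaking out of membrane-damaged cells cleaving impermeant substrate; rising signal means more cytotoxicity.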 A digest of the protocol: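 Luminescent dead-cell protease readout (AAF-aminoluciferin, 15 min, room temperature) after 5 h compound treatment of HepG2 cells (2000/well, pre-attached 18 h). Eleven concentrations.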
Assay [20] can be described thus: qHTS for Inhibitors of Plasmodium falciparum (DD2) proliferation (AID 504314).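 Further: parasite DNA measured by SYBR Green fluorescence after red cell lysis.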 A digest of the protocol:
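Parasite proliferation measured as SYBR Green signal from Plasmodium DNA, mature erythrocytes lacking DNA. 72 h incubation, 37C; activity scaled between vehicle and 0.29 uM artemisinin, with correction from vehicle-only plates.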

Sequence of Cytochrome P450 3A4 (Homo sapiens) (P08684 whole entry, looked up): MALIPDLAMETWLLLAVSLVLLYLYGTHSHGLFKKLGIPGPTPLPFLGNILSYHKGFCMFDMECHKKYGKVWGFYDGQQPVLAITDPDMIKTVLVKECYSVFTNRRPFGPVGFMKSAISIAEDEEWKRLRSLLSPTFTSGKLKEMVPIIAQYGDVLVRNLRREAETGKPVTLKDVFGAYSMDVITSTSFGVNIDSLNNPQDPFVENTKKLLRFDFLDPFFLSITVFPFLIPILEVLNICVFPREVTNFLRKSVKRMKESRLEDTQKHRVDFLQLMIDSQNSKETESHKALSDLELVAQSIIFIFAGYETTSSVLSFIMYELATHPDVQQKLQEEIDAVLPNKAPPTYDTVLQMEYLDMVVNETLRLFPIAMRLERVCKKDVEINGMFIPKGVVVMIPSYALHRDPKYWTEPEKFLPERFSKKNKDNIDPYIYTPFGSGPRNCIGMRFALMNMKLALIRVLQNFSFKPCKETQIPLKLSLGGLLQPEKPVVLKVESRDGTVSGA

Turning to `NC(=NCc1ccc(Cl)cc1)SCCCc1cnc[nH]1`, the Potency result in [1] is “inactive”.

Take `O=C(O)c1ccccc1-c1c2cc(Br)c(=O)cc-2oc2[c]([Hg])c(O)c(Br)cc12`: in assay [2], the result was inactive. Besides, the Potency result in [1] is “inactive”.

For the compound `CN(C)c1ccc(/C=C2\CCCN=C2c2cccnc2)cc1`, in assay [1], the Potency entry was “inactive”.

In the case of `CCCCC[C@@H]1OC(=O)[C@@H](C)N(C)C(=O)[C@H](CCCCC)OC(=O)C(C)N(C)C(=O)[C@H](CCCCC)OC(=O)[C@@H](C)N(C)C(=O)[C@H](CCCCC)OC(=O)C(C)N(C)C1=O` (stereo not given in full), the Potency was 13.3 µM (active) in assay [3]; 14.9 µM (active) in assay [4]; 9.35 µM (active) in assay [7]; 11.7 µM (active) in assay [9]; 4.17 µM (active) in assay [15]. The compound was called inactive in [5], in assay [6], in assay [10], in assay [11], in assay [13] and in assay [14]. Also, the Potency entry in assay [8], in assay [12] and in assay [16] was “inactive” throughout.

For the compound `CC1=CC2CC[C@@H]3[C@@H](C)C[C@H](C)[C@@H](C1)N23` (stereo not given in full), the Potency result in assay [3], in assay [4], in assay [17], in [7], in [8] and in assay [18] was “inactive” each time. The Potency result in assay [9], in assay [12], in assay [15] and in assay [19] was “inactive” in each case. Moreover, the result in [5], in assay [6], in assay [10], in [11], in assay [13] and in assay [14] was inactive.

Regarding `O=C1CC[C@@]2(O)[C@H]3Cc4ccc(O)c5c4[C@@]2(CCN3CC2CC2)[C@@H]1O5`, in [2], the outcome was inactive.

Turning to `CNCCc1ccc(O)cc1`, the Potency result in [3], in assay [4], in assay [17], in [7], in assay [8] and in assay [18] was “inactive” throughout. For the same compound, the Potency result in [9], in assay [12], in [15], in assay [16] and in [19] was “inactive” throughout. The compound was called inactive in assay [5], in [6], in [10], in assay [11], in assay [13] and in assay [14].

Turning to `O=C1Nc2ccccc2C2(CCN(CCc3ccc(C(F)(F)F)cc3)CC2)O1`, in assay [1], the Potency was 7.94 µM (active).

For `Oc1ccc2c3c1O[C@H]1c4[nH]c5ccccc5c4C[C@]4(O)[C@H](C2)N(CC2CC2)CC[C@@]314`, in [2], the result was inactive. Besides, in assay [1], the Potency result is “inactive”.

Regarding `CC(=O)N[C@H]1CCN2CCC[C@H]12`, the Potency result in assay [3], in assay [4], in [17], in assay [7], in assay [8] and in assay [18] was “inactive” throughout. Moreover, the Potency result in assay [9], in assay [12], in [15], in [16] and in [19] was “inactive” in each case. The outcome in assay [5], in assay [6], in assay [10], in [11], in assay [13] and in assay [14] was inactive.

With `Cc1c(C(=O)c2ccc3ccccc3c2)c2cccc3c2n1[C@H](CN1CCOCC1)CO3`, the Potency entry in assay [1] is “inactive”.

Take `CC[N@@+]1([O-])C[C@]2(C)CC[C@@H](O)[C@@]34C5C[C@H]6CC[C@@]5(C(C[C@H]23)C41)[C@H](O)[C@@]6(O)CO` (stereo not given in full): the Potency result in [3], in assay [4], in [17], in assay [7], in [8] and in assay [18] was “inactive” in each case. Further, the Potency result in [9], in [12], in assay [15], in assay [16] and in [19] was “inactive” throughout. Moreover, the outcome in assay [5], in assay [6], in assay [10], in [11], in [13] and in [14] was inactive.

As to `CC(=O)[C@]12C[C@]3(C)CCCN(C(=O)N[C@@H]1c1ccccc1)C32` (stereo not given in full), the compound was called inactive in assay [20].

Turning to `CCOC(=O)[C@@]12C3[C@@H](CCN3C(=O)N[C@@H]1c1ccccc1)[C@@H]2C` (stereo not given in full), in assay [20], the result was inactive.

As to `CCC[C@]12CCN3C(=O)N[C@@H](c4ccccc4)[C@](C(=O)OCC)(C1)[C@H]32`, in [20], the compound was called inactive.

For `CCN1C[C@]2(C)CC[C@H](O)[C@]34C1C(C[C@H]23)[C@@]12CC[C@H](CC14)[C@](O)(COC(=O)c1ccc(OC)c(OC)c1)[C@H]2O` (stereo not given in full), the Potency result in [3], in [4], in [17], in assay [7], in assay [8] and in assay [18] was “inactive” in each case. Also, the Potency entry in [9], in assay [12], in [15], in [16] and in assay [19] was “inactive” throughout. For the same compound, the outcome in assay [5], in [6], in assay [10], in [11], in [13] and in assay [14] was inactive.
